IP6K1 inhibitor: blocks human inositol hexakisphosphate kinase 1; activity change, % (series mostly up to about 58 µM); IP6K1 kinase, ADP-Glo luminescence, 2 h; stronger effect = lower value; Q92551; 140,000 compounds, 0.81% hits; in the data active = activity change below about -25%
Target sequence (Q92551 whole entry, looked up): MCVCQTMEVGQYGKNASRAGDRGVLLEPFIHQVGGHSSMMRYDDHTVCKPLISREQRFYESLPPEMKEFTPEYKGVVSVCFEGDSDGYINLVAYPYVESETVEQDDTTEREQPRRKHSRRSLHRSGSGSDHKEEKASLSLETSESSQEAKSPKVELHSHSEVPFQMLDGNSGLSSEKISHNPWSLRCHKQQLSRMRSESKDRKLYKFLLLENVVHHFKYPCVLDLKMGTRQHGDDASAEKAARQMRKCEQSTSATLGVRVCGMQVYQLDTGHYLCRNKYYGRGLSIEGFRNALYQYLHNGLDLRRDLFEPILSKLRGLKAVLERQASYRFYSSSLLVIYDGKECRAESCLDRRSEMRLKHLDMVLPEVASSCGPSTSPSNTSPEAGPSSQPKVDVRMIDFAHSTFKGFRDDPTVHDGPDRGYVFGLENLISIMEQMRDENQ
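ADP-Glo luminescence measures ADP made by human IP6K1 during a 2 h RT reaction with ATP/IP6 (mix at 1.3 mM/130 uM); top library doses 57.5 and 19.1 uM final.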
SNCA expr inhib: SNCA gene expression inhibition | HEK-293 SNCA-luciferase knock-in, luminescence, 24 h | Potency, µM (highest dose often 57.2 µM), usual class: inhibitors | 140,000 compounds, 0.17% hits | AID 1671194; note: nearly all actives have a fitted effect of over 45% in size
HEK293 viab: reduces viability of HEK-293 SNCA reporter cells; HEK-293-SNCA-luc viability, GF-AFC fluorescence, 24 h; Potency, µM (titrated, usually from 57.1 µM), hits mostly cytotoxic; 150,000 compounds, 0.12% hits; note: nearly all actives have a fitted effect of over 30% in size
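Cytotoxicity counterscreen: after 24 h compound treatment of genome-edited SNCA-luciferase HEK-293 cells, live-cell protease substrate GF-AFC read by fluorescence after 30 min; activity scaled between DMSO (0%) and medium-only (-100%), curves Hill-fitted.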
KDM5B inhibitor: inhibitors of human KDM5B histone demethylase | 220,000 compounds, 2.6% hits | Q9UGL1 | Potency, µM (series often up to 57.7 µM), actives largely listed as inhibitors | KDM5B demethylase, FDH-coupled NADH fluorescence (FDH is formaldehyde dehydrogenase); note: nearly all actives have a fitted effect of over 70% in size
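Here, H3K4me3 peptide (12.5 µM in substrate mix) is demethylated by KDM5BΔAP, 200 nM final, after 10 min compound exposure. Formaldehyde product is coupled through FDH (0.25 U/mL in mix) to NADH fluorescence; 30-min ΔRFU feeds dose-response curves.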
Numbers stand for hits; ! = not confirmed by another sample. Shown are actives, neighbours in structure and some others; about 2.8% of the full set was active somewhere. Unless noted, calls come from the whole dose curve; as a rule, active = well fitted curve in the direction sought with a large enough effect; inconclusive = small, poorly fitted or top-dose-only effect, or another doubt; inactive = no such curve, though single readings can be large; an effect the other way counts as inactive or inconclusive.

What do the screens show for `O=C(c1ccc2cccc(F)c2n1)N1CCOc2ccc(Cl)cc2C1`?
IP6K1 inhibitor: inactive; SNCA expr inhib: inactive; HEK293 viab: inactive; KDM5B inhibitor: inactive

How did CC(C)CCn1nc(C(=O)OCC#N)c2ccccc2c1=O do in these assays?
KDM5B inhibitor: inactive

How did c1ccc2c(-c3csc(NC4CC4)n3)c[nH]c2c1 do in these assays?
KDM5B inhibitor: inactive

How did CC(=O)c1ccc(-c2nc(C3CCOC3)no2)s1 (configuration not stated) do in these assays?
IP6K1 inhibitor: inactive; SNCA expr inhib: inactive; HEK293 viab: inactive; KDM5B inhibitor: inactive

What do the screens show for `O=C(CSc1nc(C(F)(F)F)nc2ccccc12)NC1CCCC1`?
KDM5B inhibitor: inactive

Results for COc1ccc(Cl)cc1NC(=O)CCS(=O)(=O)c1nc(-c2cccs2)cc(C(F)(F)F)n1 ?
IP6K1 inhibitor: inactive; SNCA expr inhib: 28µM; HEK293 viab: inactive; KDM5B inhibitor: inconclusive

How did COc1ccc(-c2ccc3c(n2)CN(Cc2ccc(F)cc2)C(=O)CO3)cc1 do in these assays?
IP6K1 inhibitor: inactive; SNCA expr inhib: inconclusive; HEK293 viab: inconclusive; KDM5B inhibitor: 22µM

Results for Cc1c(Cl)c(CSc2nccn2C)nc2ccccc12 ?
KDM5B inhibitor: inactive

How did CC(C)C(NC(=O)Cc1ccccc1)C(=O)OCc1ccc(C(N)=O)cc1 (configuration not stated) do in these assays?
KDM5B inhibitor: inactive

Results for c1ccc2c(-c3nc4ccncc4[nH]3)c[nH]c2c1 ?
IP6K1 inhibitor: inactive; SNCA expr inhib: inactive; HEK293 viab: inactive; KDM5B inhibitor: 40µM!

How did O=C(NCCN1CCCCC1)c1nnn2cc(-c3ccccc3)[nH]c(=O)c12 do in these assays?
IP6K1 inhibitor: inactive; SNCA expr inhib: inactive; HEK293 viab: inactive; KDM5B inhibitor: inactive

Results for Fc1ccc(Cc2noc(-c3nc(-c4ccc5c(c4)OCO5)no3)n2)cc1 ?
IP6K1 inhibitor: inactive; SNCA expr inhib: inactive; HEK293 viab: inactive; KDM5B inhibitor: inconclusive

How did Cc1ccccc1-c1nc(N2CCOCC2)cc2c1CN(Cc1ccccc1)C2=O do in these assays?
IP6K1 inhibitor: inactive; SNCA expr inhib: inconclusive; HEK293 viab: inactive; KDM5B inhibitor: 31.6µM

What do the screens show for `COCCNC[C@@H]1C=C(C)[C@H](Cc2nnc(-c3ccc(N(C)C)cc3)o2)C[C@H]1C(C)C`?
IP6K1 inhibitor: inactive; SNCA expr inhib: inactive; HEK293 viab: inconclusive; KDM5B inhibitor: 28µM

What do the screens show for `Cc1ccc2c(c1C)NC(=O)C2(O)C(F)(F)F` (configuration not stated)?
KDM5B inhibitor: inactive

What do the screens show for `O=S(Cc1ccccc1)Cc1ccc(Cl)cc1` (configuration not stated)?
KDM5B inhibitor: inactive

What do the screens show for `Cc1cc(C)cc(C(=O)NCC(C)C)c1`?
KDM5B inhibitor: inactive

How did O=C(Nc1ccc(-c2nc3ccccc3o2)cc1)C1CCCC1 do in these assays?
KDM5B inhibitor: inactive

Results for COc1ccccc1-c1cc2[nH]ccc2c(C(=O)NCc2c(C)cc(C)[nH]c2=O)n1 ?
IP6K1 inhibitor: inactive; SNCA expr inhib: inactive; HEK293 viab: inactive; KDM5B inhibitor: inactive

What do the screens show for `CC(C)C(=O)NCC1CN(Cc2ccccc2)C(=O)c2c(ccnc2-c2ccc(OCC(=O)O)cc2)O1` (configuration not stated)?
IP6K1 inhibitor: inactive; SNCA expr inhib: 2.8µM; HEK293 viab: inconclusive; KDM5B inhibitor: inconclusive

How did COCC(=O)N1C[C@H](NC(=O)C(=O)c2cccn2C)[C@@H](C2CC2)C1 do in these assays?
IP6K1 inhibitor: inactive; SNCA expr inhib: inactive; HEK293 viab: inactive; KDM5B inhibitor: inactive

How did Cc1onc(C(=O)NCC(=O)N2CCCCCNC(=O)CC2c2ccccc2)c1Cn1cccn1 (configuration not stated) do in these assays?
IP6K1 inhibitor: inactive; SNCA expr inhib: inactive; HEK293 viab: inactive; KDM5B inhibitor: inactive

Results for Fc1cccc(Cc2noc(-c3nc(-c4ccc5c(c4)OCO5)no3)n2)c1 ?
IP6K1 inhibitor: inactive; SNCA expr inhib: inactive; HEK293 viab: inactive; KDM5B inhibitor: 25µM

How did O=C(c1ccccc1OCC1CCCN(C2CCSCC2)C1)N1CCCCC1 (configuration not stated) do in these assays?
IP6K1 inhibitor: inactive; SNCA expr inhib: inactive; HEK293 viab: inactive; KDM5B inhibitor: inactive

Results for CCC(=O)Nc1cc(C(=O)NCC(C)C)c2ccc(C)nc2c1 ?
IP6K1 inhibitor: inactive; SNCA expr inhib: inactive; HEK293 viab: inactive; KDM5B inhibitor: 22µM

How did O=C(NCCC1=CCCCC1)c1cccnc1N1CC2CC(C1)[C@H]1CCCC(=O)N1C2 (some centres not stated) do in these assays?
IP6K1 inhibitor: inactive; SNCA expr inhib: inactive; HEK293 viab: inactive; KDM5B inhibitor: 28.2µM

Assay outcomes as filed in PubChem.
